Ba/F3 V617F tox: loss of viability in JAK2V617F-driven Ba/F3 cells; Ba/F3 EpoR-JAK2V617F viability, ATP luminescence; inhibition, % at 5.6 µM; 220,000 compounds, 1.1% hits; AID 1446;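 active = inhibition above the campaign mean plus 3 SD over all tested compounds, cut at about 24% in these data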;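 note: cytokine-independent growth of Ba/F3 cells driven by EpoR plus mutant JAK2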
BaF3 parental: parental Ba/F3 viability inhibition as JAK2V617F counter-screen. CellTiter-Glo ATP luminescence. inhibition, % at 5.6 µM. 220,000 compounds, 1.1% hits. AID 1486;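 active = inhibition above a per-campaign cutoff, the mean inhibition of all tested compounds plus 3 SD, cut at about 27% in these data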
KLF5 inhibitor: kruppel-like factor 5 inhibition; inhibition, % at 5 µM; DLD-1 KLF5 promoter-luciferase reporter, luminescence; 290,000 compounds, 0.23% hits;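 active = inhibition above a per-plate limit of that plate's mean compound inhibition plus 3 SD, cut at about 60% in these data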;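 note: higher means less KLF5 promoter-driven luciferase light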
IEC-6 tox-1: IEC-6 cytotoxicity, counter-screen for KLF5 inhibitors; luminescence viability; inhibition, % at 5 µM; 290,000 compounds, 0.78% hits; AID 1825
APP 5UTR inh: APP translation inhibition; SH-SY5Y APP 5'UTR-luciferase reporter, luminescence; inhibition, % at 2 µM; 190,000 compounds, 0.82% hits;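 active = inhibition above a set limit, derived from the sample mean plus 3 SD, cut at about 45% in these data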
KLF5 confirm: confirmation of KLF5 inhibitors; 610 compounds, 79% hits; shares compounds with KLF5 inhibitor; DLD-1 KLF5 promoter firefly luciferase reporter, luminescence; inhibition, % at 4 µM;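 active = inhibition above a set limit taken from the earlier primary screen, cut at about 63% in these data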
IEC-6 tox-2: rat IEC-6 cytotoxicity, KLF5 inhibitor counter-screen | shares compounds with KLF5 inhibitor | IEC-6 rat intestinal cells, viability luminescence | inhibition, % at 4 µM | 610 compounds, 56% hits | AID 1905; in the data active = inhibition above about 23%;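 note: cells exposed to compounds for 48 hours before viability read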
IEC-6 tox confirm: IEC-6 cytotoxicity, confirmation assay; AID 1907; inhibition, % at 5 µM; IEC-6 rat intestinal epithelial viability, luminescence; 1,900 compounds, 63% hits; shares compounds with IEC-6 tox-1
Numbers stand for hits; - = inactive; . = not tested or not shown. A selection: hits, their analogues and other compounds. The true share with any hit is near 1.9%. Cut-off read from the data, not from the text of the source, unless noted: active = inhibition above about 22%; inactive = the rest.

SMILES	Ba/F3 V617F tox	BaF3 parental	KLF5 inhibitor	IEC-6 tox-1	APP 5UTR inh	KLF5 confirm	IEC-6 tox-2	IEC-6 tox confirm
O=C(c1ccco1)N1CCN(C(=O)N2c3ccccc3Sc3ccccc32)CC1	84.8	81.7	80.1	91.0	93.4	85.4	55.5	60.3
COC(=O)c1ccc(COc2ccc3ccc(=O)oc3c2)o1	.	.	-	-	.	.	.	.
CC(=O)NC(c1ccccc1)c1cc(Cl)c2cccnc2c1O (centres undefined)	.	.	89.3	83.1	.	73.7	87.2	72.5
CCOC(=O)COc1cccc2c(=O)n(CC(=O)NCc3ccccc3)ccc12	72.8	68.5	81.0	23.0	.	79.6	30.4	45.7
COC(=O)c1cn(C(=O)c2ccccc2Cl)c2ccccc12	-	-	-	-	-	.	.	.
COc1ccc(Cc2nnc(NC(=O)Cn3cnc4c3c(=O)n(C)c(=O)n4C)s2)cc1OC	-	-	-	-	-	.	.	.
O=C(NCc1ccccc1)C1=C[C@@H](c2csc3ccccc23)C[C@@H](OCCCCO)O1	25.4	57.3	70.0	30.5	-	-	-	-
O=C(Cc1ccc(Cl)cc1)Nc1ccccc1C(=O)Nc1ccc(C(=O)O)cc1	-	-	-	-	-	.	.	.
O=C(N/N=C/c1cc(Br)ccc1O)c1ccncc1	-	-	83.9	22.2	.	89.4	-	28.6
CN(C)c1ccc(C(=O)c2ccc(N(C)C)c3ccccc23)cc1	93.7	93.6	80.2	96.9	95.4	91.5	84.9	83.8
O=C(N/N=C/c1cc(Br)ccc1OC(=O)c1ccc(Br)cc1)c1ccncc1	.	.	77.8	97.0	.	89.6	-	23.6
Cc1cc(C(=O)Nc2c(C)nn(Cc3ccc(Cl)cc3)c2C)no1	-	-	-	-	-	.	.	.
Cc1cccc(/C=N/NC(=O)c2ccc3c(c2)OCCO3)c1O	.	.	69.8	99.1	.	-	-	-
CC(=O)CSc1ccc(-c2nc3ccccc3[nH]2)cn1	.	.	-	-	.	.	.	.
COc1ccc(NC(=O)/C(Cl)=C(/Cl)S(=O)Cc2ccccc2)cn1 (centres undefined)	99.2	102.3	96.3	100.4	.	106.6	73.0	89.8
O=C1C2CCCN2C(c2ccccc2)N1c1ccc(F)cc1 (centres undefined)	-	-	-	-	-	.	.	.
COc1ccc(C(=O)NCc2ccc(C(=O)O)o2)cc1	.	.	-	-	.	.	.	.
Cc1ccc2c(N)c(C)ccc2c1	-	-	-	-	-	.	.	.
Cc1cccc(N2CCN(C(=O)c3cccc(N4CCCC4=O)c3)C(C)C2)c1 (centres undefined)	.	.	63.7	63.2	.	69.0	36.2	39.7
Fc1cccc(NC(=S)NNc2ccccc2)c1	.	.	-	-	.	.	.	.
COc1ccccc1-c1cc(C(F)(F)F)nc(N2CCN(c3ccccc3)CC2)n1	-	-	-	-	-	.	.	.
Cc1ccc2[nH]c(-c3cccc(F)c3)cc(=O)c2c1	82.9	82.8	62.2	90.6	93.2	72.8	59.0	57.1
O=C(O)C1Cc2ccccc2CN1C(=O)c1ccco1 (centres undefined)	.	.	-	-	.	.	.	.
CSc1ccc(S(=O)(=O)N2c3ccccc3CC2C)cc1 (centres undefined)	.	.	-	-	.	.	.	.
CC1(C)[C@H]2CC[C@]1(C)[C@@H](OC(=O)C[N+]1(C)CCOCC1)C2	-	-	-	-	.	.	.	.
SMILES	Ba/F3 V617F tox	BaF3 parental	KLF5 inhibitor	IEC-6 tox-1	APP 5UTR inh	KLF5 confirm	IEC-6 tox-2	IEC-6 tox confirm
CCCC(=O)NC(c1ccc(N(C)C)cc1)c1ccc2cccnc2c1O (centres undefined)	.	.	81.6	63.1	.	88.5	75.8	81.0
Cc1ccccc1OCCc1c(C)[nH]c(=S)[nH]c1=O	72.5	75.2	81.7	84.2	92.0	78.4	54.9	56.3
CN(C)S(=O)(=O)c1cccc(NC(=O)c2ccc(OC(F)(F)F)cc2)c1	-	-	-	-	-	.	.	.
CCn1c2ccccc2c2cc(Nc3cc(C)nc4ncnn34)ccc21	83.8	85.8	75.5	93.6	95.9	81.8	71.6	72.0
CCCC(=O)NC(c1ccccc1Cl)c1ccc2cccnc2c1O (centres undefined)	.	.	91.0	97.8	.	91.3	77.6	76.2
Cc1noc(C)c1S(=O)(=O)N1CCC(C(=O)NCCCN2CC(C)CC(C)C2)CC1 (centres undefined)	-	-	-	-	-	.	.	.
Cc1cc(N)n2ncc(-c3ccc(F)cc3)c2n1	-	-	-	-	-	.	.	.
CCOC(=O)c1ccc(-c2c(-c3ccc4c(c3)OCO4)noc2-c2ccsc2)cc1F	.	.	-	-	.	.	.	.
O=C1OCC2=C1C(c1ccc(F)cc1)c1cc3c(cc1N2)OCO3 (centres undefined)	59.0	-	68.3	76.6	94.8	88.2	85.9	83.6
COc1ccc(C(NC(=O)C(C)C)c2ccc3cccnc3c2O)cc1 (centres undefined)	74.1	53.8	85.1	22.3	.	87.4	52.0	65.9
CC(C)(C)c1ccc(C(=O)Nc2ccc(S(N)(=O)=O)cc2)cc1	-	-	-	-	.	.	.	.
Cc1ccc(CC(=O)Nc2ccc(C(=O)N3CCCCC3)cc2)cc1	.	.	-	-	.	.	.	.
O=C(COc1ccc(Cl)cc1)NCc1nnc2c3ccccc3c(-c3ccccc3)nn12	-	-	-	-	-	.	.	.
CCCC(=O)NC(c1ccc(C(C)C)cc1)c1ccc2cccnc2c1O (centres undefined)	.	.	69.4	24.3	.	84.4	71.4	72.6
COCCn1c(=NC(=O)c2ccc(S(=O)(=O)N3CCOCC3)cc2)sc2cc(S(N)(=O)=O)ccc21	.	.	-	-	.	.	.	.
C(=N\Nc1nc2ccccc2[nH]1)/c1ccc2ncccc2c1	90.5	96.1	62.2	94.9	.	-	90.4	85.4
Cc1ccc(S(=O)(=O)N(C)CC(=O)O/N=C(\N)c2cccnc2)cc1	.	.	-	-	.	.	.	.
CS(=O)(=O)N1CCN(c2nc3ccc(Cl)cc3s2)CC1	-	-	-	-	.	.	.	.
O=c1cc(-c2cccc(F)c2)[nH]c2ccccc12	77.5	77.9	75.4	86.3	93.8	84.7	59.9	56.8
COc1cc(/C=C/c2noc(-c3ccccc3O)n2)cc(OC)c1OC	-	-	-	-	-	.	.	.
Cc1cc(C)n(C(=O)c2cccc(S(=O)(=O)N3CCOCC3)c2)n1	-	-	-	-	-	.	.	.
Cc1nc(SCC(=O)NC(=O)NCc2ccco2)nc(C)c1C	-	-	-	-	-	.	.	.
COc1cc(/C=C2\CC/C(=C\c3cc(OC)c(OC)c(OC)c3)C2=O)cc(OC)c1OC	-	-	-	-	-	.	.	.
O=C1OCC2=C1C(c1ccc(F)cc1)c1cc3c(cc1N2)OCCO3 (centres undefined)	95.7	95.7	98.4	94.7	93.7	91.8	84.1	86.1
